Data: PubChem BioAssay (NCI)
The panel holds about 83,000 compounds, 20% with a hit somewhere; the sample as a whole holds those more often.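 In brief: 96-well plates, 48 h treatment, single concentration, percent growth endpoint.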 Values without a mark were called inactive. Calls of active or inactive are those of the source. How the source made its calls: active means growth percent below 10; inactive means the rest.

Columns and labels:
Test in all cases: NCI-60 one-dose screen, 48 h (100 = growth as untreated, 0 = no growth, -100 = all killed)
Conditions in all cases: 10 µM unless noted
OVCAR-8 ovarian = test system: OVCAR-8 ovarian
OVCAR-5 ovarian = test system: OVCAR-5 ovarian
OVCAR-4 ovarian = test system: OVCAR-4 ovarian
SK-OV-3 ovarian = test system: SK-OV-3 ovarian
IGROV1 ovarian = test system: IGROV1 ovarian
OVCAR-3 ovarian = test system: OVCAR-3 ovarian
HS 578T breast = test system: HS 578T breast
NCI/ADR-RES ovarian = test system: NCI/ADR-RES ovarian
T-47D breast = test system: T-47D breast
BT-549 breast = test system: BT-549 breast
MDA-MB-435 melanoma = test system: MDA-MB-435 melanoma
SW-620 colon = test system: SW-620 colon
MCF7 breast = test system: MCF7 breast
HCT-116 colon = test system: HCT-116 colon
HCC-2998 colon = test system: HCC-2998 colon
KM12 colon = test system: KM12 colon

SMILES | growth (OVCAR-8 ovarian) | growth (OVCAR-5 ovarian) | growth (OVCAR-4 ovarian) | growth (SK-OV-3 ovarian) | growth (IGROV1 ovarian) | growth (OVCAR-3 ovarian) | growth (HS 578T breast) | growth (NCI/ADR-RES ovarian) | growth (T-47D breast) | growth (BT-549 breast) | growth (MDA-MB-435 melanoma) | growth (SW-620 colon) | growth (MCF7 breast) | growth (HCT-116 colon) | growth (HCC-2998 colon) | growth (KM12 colon)
O=C(CCCC(=O)Nc1ccc(-n2nnc3cc(Cl)c(Cl)cc32)cc1)Nc1ccc(-n2nnc3cc(Cl)c(Cl)cc32)cc1 | 25.5% | 87.6% | -5.56% (active) | 31% | 59.8% | 56.1% | 49.8% | 84.5% | 36.7% | 51.2% | 51.2% | 49.6% | 22.6% | 45.3% | 93.7% | 70.9%
CN1CC=C(c2cc(NC(=O)Nc3ccc(Oc4ccnc(NC(=O)C5CC5)c4)c(F)c3)cc(C(F)(F)F)c2)CC1 | -2.13% (active) | 7.5% (active) | 3.24% (active) | 17.1% | 2.9% (active) | 8.26% (active) | -17.3% (active) | 44.7% | -0.194% (active) | -11.2% (active) | -12.4% (active) | -0.0556% (active) | -17.1% (active) | -10.7% (active) | 11.8% | -11.2% (active)
Cc1cc(C)cc(Nc2nccc(-c3c(-c4ccc(F)cc4)ncn3C3CCNCC3)n2)c1 | -24.8% (active) | 35.2% | 30.3% | 9.09% (active) | -40.1% (active) | – | 24.3% | 15.3% | 15.2% | 17.7% | -78.8% (active) | -28% (active) | -8.14% (active) | -98.8% (active) | -60.2% (active) | 11.8%
O=C1CCC23OC(c4ccccc4N12)C(O)C(O)C3O (configuration not stated) | 99.3% | 110% | 105% | 117% | 98.2% | 96.3% | 105% | 101% | 110% | 111% | 110% | 103% | 100% | 84.9% | 94.5% | 104%
C=C1C(=O)O[C@H]2[C@H]1CC/C(COC(=O)/C=C/c1cccnc1)=C\CC[C@@]1(C)O[C@@H]21 | 40.6% | 59.1% | 32.4% | 80.2% | 36.7% | -6.31% (active) | 62.8% | 54.5% | 23% | 20.5% | 27.7% | -32% (active) | 11.9% | -66.3% (active) | 94.8% | 79.4%
C#CCN(CCCOc1ccc(Cl)cc1Cl)CCCSC(=O)CCCCCN1/C(=C\C=C2/CCCC(/C=C/C3=[N+](CCCCCC(=O)[O-])c4ccccc4C3(C)C)=C2Cl)C(C)(C)c2ccccc21 | 8.18% (active) | 66.4% | 57.1% | 65% | -13.2% (active) | 1.44% (active) | 6.47% (active) | 106% | -21.4% (active) | -34.2% (active) | -60.1% (active) | 3.31% (active) | 6.92% (active) | 9.39% (active) | 40.3% | 6.88% (active)
COc1ccccc1-c1ccc2nc(NC(=O)Nc3cc(C(F)(F)F)cc(C(F)(F)F)c3)sc2c1 | 9.39% (active) | 20.5% | 16.5% | -13.2% (active) | 42.4% | 8% (active) | -0.697% (active) | 5.44% (active) | -13.5% (active) | 13.2% | 10.9% | 11.9% | 4.1% (active) | 4.85% (active) | 11.8% | 3.63% (active)
CN1CCN(S(=O)(=O)O[C@@H]2C(=O)N(c3cc4c5ccccc5ccc4c4ccccc34)[C@H]2c2ccc(F)cn2)CC1 | 85.7% | 108% | 99.1% | 97.9% | 87.8% | 88.4% | 84.1% | 92.2% | 78.9% | 95.8% | 98.1% | 98.2% | 87.4% | 85.3% | 90.4% | 91.1%
CCOc1ccccc1C(=O)/C=C/c1cc2ccccc2[nH]c1=O | 7.43% (active) | 5.93% (active) | 32.3% | 18.8% | 1.32% (active) | – | 60.1% | -4.24% (active) | 4.65% (active) | -19.2% (active) | 5.11% (active) | 4.2% (active) | 3.4% (active) | -64.7% (active) | -97.6% (active) | -45.3% (active)
O=C(CCCCCCCCC(=O)Nc1cccc(C2=NCCN2)c1)Nc1cccc(C2=NCCN2)c1 | 107% | 109% | 102% | 113% | 104% | 112% | 113% | 104% | 81% | 92.2% | 99.2% | 97.1% | 49.9% | 98.3% | 95.7% | 95.5%
CCc1c(C(=O)N[C@@H](C(=O)OCc2ccccc2)C(C)O)[nH]c2ccc(Cl)cc12 (some centres not stated) | 59.2% | 69.1% | -46.9% (active) | 59.3% | 46.3% | – | – | 68.2% | 47.5% | 90.8% | 87.9% | 54.4% | 65.6% | 18.9% | 101% | 77.3%
COC(=O)c1nc(-c2ccccc2)oc1S(=O)(=O)n1nc(-c2ccccc2)cc1N | 75.8% | 93.5% | 107% | 106% | 73.6% | 68.3% | 101% | 99% | 49.5% | 82.2% | 63.6% | 10.9% | 80.9% | 84.8% | 108% | 92.2%
C#C[C@@]1(O)[C@@H](CO)O[C@@H](n2cc(-c3ccco3)c3c(N)ncnc32)[C@@H]1O | – | 66.9% | 61.2% | 26.3% | -11.6% (active) | 80.3% | 49.8% | 61.7% | -17.2% (active) | 58.5% | 66.4% | 63.5% | 13.9% | 68% | 56.4% | 18.2%
Nc1ccccc1NC(=O)c1ccc(CSc2nc(N3CCOCC3)c3cccn3n2)cc1 | – | 29.5% | 42% | 6.2% (active) | 21.5% | 1.87% (active) | 23.1% | 3.65% (active) | -1.13% (active) | 15.3% | -21.2% (active) | 9.25% (active) | 10.3% | 6.78% (active) | 17.6% | 16.6%
O=C(CCl)N1CCCc2ccccc21 | 107% | 99.2% | 102% | 119% | 106% | 94.9% | 105% | 96.8% | 106% | 97.1% | 91.8% | 99% | 92% | 95.9% | 96.6% | 90.4%
Nc1cccc(C(=O)Nc2ccc3c(O)c(N=Nc4ccc(N=Nc5ccc(S(=O)(=O)O)cc5)cc4)c(S(=O)(=O)O)cc3c2)c1 | 107% | 109% | 94.3% | 101% | 97.8% | 102% | 103% | 112% | 83.8% | 98.6% | 105% | 107% | 97.2% | 95% | 114% | 108%
C#C[C@@]1(O)[C@@H](CO)O[C@@H](n2ccc3c(N)ncnc32)[C@@H]1O | -21.7% (active) | 25.6% | 0.622% (active) | -7.62% (active) | 4.28% (active) | 18.2% | 51.6% | -9.78% (active) | -34% (active) | -8.06% (active) | -28.9% (active) | 1.33% (active) | 3.61% (active) | 5.2% (active) | -44.2% (active) | 0.307% (active)
O=C1Nc2ccc(Br)cc2/C1=N\N=C/c1cn(Cc2ccccc2)c2ccccc12 | 96.1% | 28.3% | 84.3% | 76.2% | 80.7% | 109% | 80.9% | 99.5% | 89.6% | 105% | – | 99% | 83.2% | 93.7% | 106% | 96.2%
O=C(Nc1ccccc1)NS(=O)(=O)c1c[nH]c(=S)[nH]c1=O | 94.9% | 113% | 105% | 69.9% | 106% | 110% | 108% | 104% | 75.1% | 92.1% | 108% | 105% | 100% | 93.8% | 114% | 105%
